Source: the supplement of paper PMC10849652
About 7,900 targets were measured; listed, in parts, are those with a hit and a random draw of the rest. About 0.6% of all pairs of compound and target were hits.

The targets below were run with Cc1nc(Nc2n[nH]c3c2CN(C(=O)N[C@H](CN(C)C)c2ccccc2)C3(C)C)c2sccc2n1 (assay: log2 fold change, soluble protein after heating vs DMSO (PISA); higher = thermal stabilisation; K562 cells, 10 uM, 30 min; active = over 0.2 and 3.5 SD of the protein, either way, in both replicates (recomputed)).
In short: (§1)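 K562 cells at 2×10^6 cells/mL were given 10 μM compound for 30 min. Aliquots then went through 3 min of heating across 48°C-58°C, were pooled, and were extracted in PBS with 0.5% NP-40 at 4°C, and the supernatant after 21,000xg for 90 min was quantified by TMTpro 16plex LC-MS/MS with channel sums equalised. Thermal stability relative to control samples, from duplicates, is given as log2 fold change.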

UniProt Q9UBY8, sequence (Q9UBY8 whole entry, looked up): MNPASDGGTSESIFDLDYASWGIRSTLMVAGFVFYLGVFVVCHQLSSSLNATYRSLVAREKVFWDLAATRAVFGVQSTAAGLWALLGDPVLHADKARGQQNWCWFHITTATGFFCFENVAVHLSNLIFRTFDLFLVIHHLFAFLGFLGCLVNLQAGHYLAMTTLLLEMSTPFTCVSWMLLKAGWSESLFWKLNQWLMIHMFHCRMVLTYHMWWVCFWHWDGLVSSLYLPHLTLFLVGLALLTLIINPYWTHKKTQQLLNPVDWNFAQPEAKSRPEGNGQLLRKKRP
UniProt O75122, sequence (O75122 whole entry, looked up): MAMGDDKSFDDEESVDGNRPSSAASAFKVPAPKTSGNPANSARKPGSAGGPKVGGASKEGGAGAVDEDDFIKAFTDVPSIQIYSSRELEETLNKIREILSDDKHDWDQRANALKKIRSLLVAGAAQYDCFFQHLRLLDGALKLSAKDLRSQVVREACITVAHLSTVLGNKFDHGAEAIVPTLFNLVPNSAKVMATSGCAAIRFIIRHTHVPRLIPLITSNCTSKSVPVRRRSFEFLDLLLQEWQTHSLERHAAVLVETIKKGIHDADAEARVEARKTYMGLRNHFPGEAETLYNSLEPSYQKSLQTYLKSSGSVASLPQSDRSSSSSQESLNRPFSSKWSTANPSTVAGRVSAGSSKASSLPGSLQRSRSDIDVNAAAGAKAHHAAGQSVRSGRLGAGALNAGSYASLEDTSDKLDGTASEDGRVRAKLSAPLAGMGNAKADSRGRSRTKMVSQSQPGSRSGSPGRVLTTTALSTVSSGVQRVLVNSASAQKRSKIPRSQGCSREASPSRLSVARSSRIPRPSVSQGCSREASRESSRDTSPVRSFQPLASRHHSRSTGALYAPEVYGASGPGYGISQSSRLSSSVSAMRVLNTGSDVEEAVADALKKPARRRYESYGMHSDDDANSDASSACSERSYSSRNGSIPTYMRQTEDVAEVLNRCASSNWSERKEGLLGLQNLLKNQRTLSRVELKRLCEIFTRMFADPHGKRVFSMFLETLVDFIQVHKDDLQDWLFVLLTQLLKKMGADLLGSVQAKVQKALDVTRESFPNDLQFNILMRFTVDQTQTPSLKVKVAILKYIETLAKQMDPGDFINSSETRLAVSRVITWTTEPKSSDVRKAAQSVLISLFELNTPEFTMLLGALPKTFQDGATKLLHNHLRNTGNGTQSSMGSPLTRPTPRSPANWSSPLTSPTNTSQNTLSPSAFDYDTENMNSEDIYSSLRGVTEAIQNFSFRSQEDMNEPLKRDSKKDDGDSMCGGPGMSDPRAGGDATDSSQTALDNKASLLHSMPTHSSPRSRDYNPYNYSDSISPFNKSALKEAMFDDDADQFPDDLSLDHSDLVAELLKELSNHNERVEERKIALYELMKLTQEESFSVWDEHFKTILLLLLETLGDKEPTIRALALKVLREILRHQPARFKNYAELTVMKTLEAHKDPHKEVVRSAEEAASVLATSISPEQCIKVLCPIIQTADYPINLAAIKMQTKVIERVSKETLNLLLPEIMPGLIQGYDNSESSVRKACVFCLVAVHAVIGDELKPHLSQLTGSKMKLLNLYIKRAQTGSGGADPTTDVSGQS
UniProt O60583, sequence (O60583 whole entry, looked up): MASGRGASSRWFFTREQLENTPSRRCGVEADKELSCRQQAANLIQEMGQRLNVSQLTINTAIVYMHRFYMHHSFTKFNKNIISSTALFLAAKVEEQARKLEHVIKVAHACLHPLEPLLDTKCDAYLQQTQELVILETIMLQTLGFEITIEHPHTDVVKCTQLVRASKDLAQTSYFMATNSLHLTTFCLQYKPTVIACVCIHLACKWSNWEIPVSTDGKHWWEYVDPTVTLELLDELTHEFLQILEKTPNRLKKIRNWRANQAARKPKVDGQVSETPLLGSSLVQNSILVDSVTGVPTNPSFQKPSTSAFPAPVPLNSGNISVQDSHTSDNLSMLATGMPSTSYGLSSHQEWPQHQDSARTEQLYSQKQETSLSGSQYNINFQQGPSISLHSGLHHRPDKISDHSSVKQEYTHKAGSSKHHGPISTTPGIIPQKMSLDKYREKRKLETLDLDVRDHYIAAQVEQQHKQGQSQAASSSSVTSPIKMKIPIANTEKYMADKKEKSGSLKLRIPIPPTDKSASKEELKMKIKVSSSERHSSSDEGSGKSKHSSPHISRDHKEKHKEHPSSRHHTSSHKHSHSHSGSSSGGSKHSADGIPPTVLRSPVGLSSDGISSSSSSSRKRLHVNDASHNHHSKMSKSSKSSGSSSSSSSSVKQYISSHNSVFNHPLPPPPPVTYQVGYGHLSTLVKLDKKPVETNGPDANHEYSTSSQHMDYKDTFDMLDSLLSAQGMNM
UniProt Q8N4S0, sequence (Q8N4S0 whole entry, looked up): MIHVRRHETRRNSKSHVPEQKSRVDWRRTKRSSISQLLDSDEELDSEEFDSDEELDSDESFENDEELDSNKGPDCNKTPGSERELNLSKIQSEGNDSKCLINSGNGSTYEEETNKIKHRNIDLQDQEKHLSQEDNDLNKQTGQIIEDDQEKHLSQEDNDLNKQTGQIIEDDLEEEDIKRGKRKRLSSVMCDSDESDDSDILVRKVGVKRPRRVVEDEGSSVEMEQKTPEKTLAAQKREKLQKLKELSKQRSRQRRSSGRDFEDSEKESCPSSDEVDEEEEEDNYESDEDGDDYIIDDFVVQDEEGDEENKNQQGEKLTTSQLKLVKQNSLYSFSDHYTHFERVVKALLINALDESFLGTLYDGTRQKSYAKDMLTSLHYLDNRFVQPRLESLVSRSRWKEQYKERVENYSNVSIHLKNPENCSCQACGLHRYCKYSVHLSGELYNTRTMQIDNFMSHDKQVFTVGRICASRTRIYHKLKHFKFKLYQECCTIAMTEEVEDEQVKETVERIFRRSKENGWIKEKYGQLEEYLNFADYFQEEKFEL
UniProt A8MTT3, sequence (A8MTT3 whole entry, looked up): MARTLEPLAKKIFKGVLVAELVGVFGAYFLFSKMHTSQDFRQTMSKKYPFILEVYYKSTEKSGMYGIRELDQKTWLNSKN
UniProt Q14677, sequence (Q14677 whole entry, looked up): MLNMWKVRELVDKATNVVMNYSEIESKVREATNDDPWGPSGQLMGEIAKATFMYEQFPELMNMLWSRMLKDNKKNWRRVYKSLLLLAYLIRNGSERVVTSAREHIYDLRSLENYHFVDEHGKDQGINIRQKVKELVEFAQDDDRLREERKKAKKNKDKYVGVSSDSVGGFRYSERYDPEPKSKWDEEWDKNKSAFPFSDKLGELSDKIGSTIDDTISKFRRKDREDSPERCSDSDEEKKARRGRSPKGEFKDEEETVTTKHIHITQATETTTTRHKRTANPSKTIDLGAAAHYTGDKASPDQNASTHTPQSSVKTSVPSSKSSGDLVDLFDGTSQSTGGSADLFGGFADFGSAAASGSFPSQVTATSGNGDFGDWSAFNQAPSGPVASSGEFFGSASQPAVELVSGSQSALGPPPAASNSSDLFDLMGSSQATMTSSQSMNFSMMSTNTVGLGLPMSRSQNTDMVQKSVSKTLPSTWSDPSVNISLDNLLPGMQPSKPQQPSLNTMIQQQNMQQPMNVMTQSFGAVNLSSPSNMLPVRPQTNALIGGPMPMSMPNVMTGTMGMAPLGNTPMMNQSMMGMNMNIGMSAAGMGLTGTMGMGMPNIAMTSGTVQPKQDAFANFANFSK
UniProt Q92828, sequence (Q92828 whole entry, looked up): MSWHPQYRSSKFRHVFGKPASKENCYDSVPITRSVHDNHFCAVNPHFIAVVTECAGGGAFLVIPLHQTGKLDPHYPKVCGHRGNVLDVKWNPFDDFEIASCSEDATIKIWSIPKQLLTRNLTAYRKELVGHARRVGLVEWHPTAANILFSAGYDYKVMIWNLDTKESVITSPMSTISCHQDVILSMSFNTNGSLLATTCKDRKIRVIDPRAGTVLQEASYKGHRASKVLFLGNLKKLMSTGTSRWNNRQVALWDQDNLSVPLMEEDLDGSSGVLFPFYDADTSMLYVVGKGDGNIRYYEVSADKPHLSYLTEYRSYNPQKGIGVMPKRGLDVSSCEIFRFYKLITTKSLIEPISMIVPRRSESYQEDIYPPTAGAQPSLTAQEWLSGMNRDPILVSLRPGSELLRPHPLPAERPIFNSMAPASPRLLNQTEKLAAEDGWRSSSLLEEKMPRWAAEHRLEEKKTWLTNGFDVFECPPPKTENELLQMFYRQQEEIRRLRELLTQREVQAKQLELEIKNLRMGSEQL
UniProt Q14194, sequence (Q14194 whole entry, looked up): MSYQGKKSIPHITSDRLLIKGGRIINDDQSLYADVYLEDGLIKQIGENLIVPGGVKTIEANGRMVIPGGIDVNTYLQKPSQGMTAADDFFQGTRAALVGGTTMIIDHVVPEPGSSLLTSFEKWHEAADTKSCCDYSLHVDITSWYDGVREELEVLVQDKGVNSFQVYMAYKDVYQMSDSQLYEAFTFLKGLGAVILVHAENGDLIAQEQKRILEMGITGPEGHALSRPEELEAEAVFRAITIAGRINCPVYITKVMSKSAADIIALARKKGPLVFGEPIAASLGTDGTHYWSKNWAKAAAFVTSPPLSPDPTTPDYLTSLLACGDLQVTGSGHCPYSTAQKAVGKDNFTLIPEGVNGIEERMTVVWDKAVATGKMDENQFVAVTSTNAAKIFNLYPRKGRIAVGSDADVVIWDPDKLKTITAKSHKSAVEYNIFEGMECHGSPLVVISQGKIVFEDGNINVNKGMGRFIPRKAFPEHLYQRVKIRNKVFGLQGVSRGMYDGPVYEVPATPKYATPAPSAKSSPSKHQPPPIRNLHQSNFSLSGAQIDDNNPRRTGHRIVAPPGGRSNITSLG
UniProt O75956, sequence (O75956 whole entry, looked up): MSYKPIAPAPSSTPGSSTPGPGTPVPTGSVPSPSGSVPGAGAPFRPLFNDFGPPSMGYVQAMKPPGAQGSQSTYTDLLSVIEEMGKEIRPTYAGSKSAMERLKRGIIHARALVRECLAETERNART
UniProt P33552, sequence (P33552 whole entry, looked up): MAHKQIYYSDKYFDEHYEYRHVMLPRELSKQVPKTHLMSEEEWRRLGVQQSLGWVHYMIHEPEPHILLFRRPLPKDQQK

log2 fold change, inactive:
CORO2A (UniProt Q92828) -0.052
CLINT1 (UniProt Q14677) -0.048
CLPTM1L (UniProt G5E9Z2) 0.099
CNRIP1 (UniProt Q96F85) -0.071
CLCN5 isoform 2 (UniProt P51795) 0.014
CNN1 (UniProt P51911) 0
CNOT4 isoform 9 (UniProt O95628) -0.172
CCNT2 (UniProt O60583) -0.161
CLASP2 (UniProt O75122) -0.278
CLN3 (UniProt Q13286) 0.002
CCDC82 (UniProt Q8N4S0) -0.017
CCNDBP1 (UniProt O95273) 0.028
CDC25B isoform 4 (UniProt P30305) -0.051
COMMD3-BMI1 (UniProt R4GMX3) -0.02
CCDC187, A0A1W2PQX5 0.027
CEBPZOS (UniProt A8MTT3) 0.021
CREB3L2 (UniProt Q70SY1) -0.009
CEMIP2 (UniProt Q9UHN6) 0.083
CLN8 (UniProt Q9UBY8) -0.11
CASP7 isoform 3 (UniProt P55210) -0.001
CDK2AP2 (UniProt O75956) 0.028
CKS2 (UniProt P33552) -0.188
CRMP1 isoform 2 (UniProt Q14194) 0.221

These targets were tested with Cc1nc(Nc2ncc(C(=O)Nc3c(C)cccc3Cl)s2)cc(N2CCN(CCO)CC2)n1 [dasatinib] in the same assay as above.
In short: as §1

log2 fold change, inactive:
CCND3 (UniProt P30281) -0.08
CORO2A (UniProt Q92828) -0.066
CLINT1 (UniProt Q14677) 0.142
CLCN5 isoform 2 (UniProt P51795) -0.177
CNOT4 isoform 9 (UniProt O95628) 0.074
CCNT2 (UniProt O60583) -0.02
CFAP47 (UniProt Q6ZTR5) -0.117
CLN3 (UniProt Q13286) 0.064
CCDC82 (UniProt Q8N4S0) 0.015
CCNDBP1 (UniProt O95273) 0.023
CEBPZOS (UniProt A8MTT3) 0.009
CEMIP2 (UniProt Q9UHN6) -0.044
CASK (UniProt O14936) 0.096
CLN8 (UniProt Q9UBY8) 0.032
CA1 (UniProt E5RIF9) -0.098
CASP7 isoform 3 (UniProt P55210) -0.239
CKS2 (UniProt P33552) 0.096
CRMP1 isoform 2 (UniProt Q14194) -0.074

Each target was assayed with Cc1ncc(-c2ccnc(Nc3ccc(S(C)(=O)=O)cc3)n2)n1C(C)C in the same assay as above.
In short: as §1

log2 fold change, inactive:
CORO2A (UniProt Q92828) -0.049
CLINT1 (UniProt Q14677) -0.151
CLPTM1L (UniProt G5E9Z2) -0.053
CNRIP1 (UniProt Q96F85) 0.056
CLCN5 isoform 2 (UniProt P51795) -0.063
CNN1 (UniProt P51911) 0.031
CNOT4 isoform 9 (UniProt O95628) 0
CCNT2 (UniProt O60583) -0.462
CLASP2 (UniProt O75122) -0.231
CLN3 (UniProt Q13286) -0.02
CCDC82 (UniProt Q8N4S0) -0.043
CCNDBP1 (UniProt O95273) 0.21
CDC25B isoform 4 (UniProt P30305) -0.206
COMMD3-BMI1 (UniProt R4GMX3) 0.046
CCDC187, A0A1W2PQX5 0.104
CEBPZOS (UniProt A8MTT3) -0.027
CREB3L2 (UniProt Q70SY1) -0.119
CEMIP2 (UniProt Q9UHN6) 0.031
CLN8 (UniProt Q9UBY8) -0.083
CASP7 isoform 3 (UniProt P55210) -0.102
CDK2AP2 (UniProt O75956) -0.063
CKS2 (UniProt P33552) -0.222
CRMP1 isoform 2 (UniProt Q14194) -0.138

What follows are targets tested with Cn1cc(-c2ccc3c(c2)CCN3C(=O)Cc2cccc(C(F)(F)F)c2)c2c(N)ncnc21 in the same assay as above.
In short: as §1

log2 fold change, inactive:
CCND3 (UniProt P30281) 0.04
CORO2A (UniProt Q92828) -0.017
CLINT1 (UniProt Q14677) 0.047
CLPTM1L (UniProt G5E9Z2) 0.037
CLCN5 isoform 2 (UniProt P51795) 0.041
CNN1 (UniProt P51911) 0.04
CNOT4 isoform 9 (UniProt O95628) 0.096
CLASP2 (UniProt O75122) -0.155
CLN3 (UniProt Q13286) -0.049
CPNE5 (UniProt Q9HCH3) -0.077
CCDC82 (UniProt Q8N4S0) -0.132
CCNDBP1 (UniProt O95273) -0.055
CDC25B isoform 4 (UniProt P30305) 0.095
COMMD3-BMI1 (UniProt R4GMX3) 0.141
CREB3L2 (UniProt Q70SY1) 0.039
CEMIP2 (UniProt Q9UHN6) 0.03
CLN8 (UniProt Q9UBY8) 0.258
CDK2AP2 (UniProt O75956) -0.022
CRMP1 isoform 2 (UniProt Q14194) 0.182
CRTC3 (UniProt Q6UUV7) -0.002
